Bioassay records deposited in PubChem BioAssay by Broad Institute.
IDE exosite FP – displaces the probe from the exo-site of human IDE | P14735 | purified IDE, FL-6b probe fluorescence polarization; hits give low values | z-score at 20 µM | hit rate 6.3% among 17,000;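 active = z-score of -3 or lower, meaning strong loss of probe binding signal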;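 also: His-tagged human IDE residues 42-1019 made in E. coli with 30 nM FL-6b probe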
* marks the source's active call; other numbers are inactive results. Only a selection was taken, and hits are over-represented in it overall.

SMILES	IDE exosite FP
COCCNC(=O)C[C@@H]1CC[C@@H]2[C@H](COc3ccc(NS(=O)(=O)c4ccc(Cl)cc4)cc3C(=O)N2C)O1	-1.5
C[C@@H]1CC(=O)NCC/C=C\C[C@H](c2cccc(Cl)c2)NC1=O	-0.051
CS(=O)(=O)N1CCCCN2[C@@H](CO)[C@H](c3ccc(C4=CCCC4)cc3)[C@@H]2C1	-0.46
CC(=O)N1CC(=O)N2[C@H](CO)[C@@H](c3ccc(-c4ccncc4)cc3)[C@@H]2C1	-0.35
O=C1C[C@H](c2ccccc2)C(=O)N[C@H](c2ccccc2)C/C=C\C[C@H](c2ccccc2)N1	2.3
COc1cccc(-c2ccc(C3[C@H]4CNC[C@@H]3N4C(=O)Nc3ccc4c(c3)OCO4)cc2)c1 (some centres not stated)	-2.8
CCN(C[C@@H]1[C@@H](c2ccccc2)[C@H](CO)N1CC1CC1)C(=O)c1ccccn1	1.1
O=C(c1ccncc1)N1CC(=O)N2[C@@H](CO)[C@@H](c3ccc(-c4ccccc4F)cc3)[C@@H]2C1	-1.6
CCCNC(=O)N1[C@H](CO)[C@@H](c2ccccc2)[C@@H]1C#N	2.2
COc1ccccc1-c1ccc([C@@H]2[C@@H](C#N)N(C(=O)c3cccc(F)c3)[C@@H]2CO)cc1	-13*
COc1cccc(NC(=O)C[C@H]2CC[C@@H]3[C@H](COc4ccc(NS(=O)(=O)c5cccc(F)c5)cc4C(=O)N3C)O2)c1	-1
COc1ccc(S(=O)(=O)N2[C@@H]3CNC[C@H]2C3c2ccc(-c3ccncc3)cc2)cc1 (some centres not stated)	3.1
C/C=C/c1ccc([C@@H]2[C@H](CO)N3CCCCN(C(=O)CN(C)C)C[C@@H]23)cc1	3.9
C[C@@H]1CCCCO[C@@H](CN(C)S(=O)(=O)c2cn(C)cn2)[C@@H](C)CN([C@H](C)CO)C(=O)c2cc(NC(=O)Nc3cccc4ccccc34)ccc2O1	-1.1
CCCC#Cc1ccc([C@H]2[C@@H](C#N)N(C(=O)C3CCCC3)[C@@H]2CO)cc1	1.3
C[C@@H]1CN([C@H](C)CO)C(=O)c2ccccc2-c2ccccc2CO[C@@H]1CN(C)S(=O)(=O)c1ccc([N+](=O)[O-])cc1	-1.1
Cc1ccccc1-c1ccc([C@@H]2[C@@H](CO)N3C(=O)CN(C(=O)Cc4ccccn4)C[C@H]23)cc1	-5.8*
CCC(=O)N1[C@H](CO)[C@H](c2ccc(-c3ccccc3OC)cc2)[C@@H]1CNC(C)=O	-15*
C/C=C/c1ccccc1[C@@H]1[C@@H](CO)N(C(=O)Cc2ccccn2)[C@H]1C#N	-0.56
Cn1cnc(S(=O)(=O)N2CCCCN3[C@H](CO)[C@@H](c4ccc(-c5ccccc5)cc4)[C@@H]3C2)c1	-9.4*
CC(C)C#Cc1ccc([C@@H]2[C@H]3CN(C(=O)Cc4cccnc4)CC(=O)N3[C@H]2CO)cc1	-1.3
Cc1ccccc1-c1ccc([C@@H]2[C@H](CO)N3CCCCN(C(=O)NC4CCCC4)C[C@@H]23)cc1	-19*
O=C(c1cccnc1)N1CC(=O)N2[C@H](C1)[C@@H](c1ccc(C#CCC3CCCC3)cc1)[C@@H]2CO	4.9
N#C[C@H]1[C@H](c2ccc(-c3ccccc3F)cc2)[C@H](CO)N1C(=O)C1CC1	-2.4
COc1cccc(-c2ccc([C@@H]3[C@@H](CO)N4C(=O)CN(C(=O)c5cccnc5)C[C@H]34)cc2)c1	-1.3
SMILES	IDE exosite FP
Cc1cccc(-c2ccc([C@H]3[C@@H](CO)N4CCCCN(S(=O)(=O)c5cn(C)cn5)C[C@H]34)cc2)c1	-11*
CCCC#Cc1ccc([C@H]2[C@H](CO)N3CCCCN(C(=O)NC4CCCC4)C[C@@H]23)cc1	-8.2*
O=C(Nc1ccccc1F)N1CCCCN2[C@H](CO)[C@@H](c3ccc(-c4cccnc4)cc3)[C@@H]2C1	-1.5
C/C=C/c1ccc([C@@H]2[C@@H](CO)N(C(=O)NCCC)[C@H]2CNC(=O)C2CC2)cc1	1.7
CO[C@@H]1CC[C@@H]2CCOc3c(C#N)cccc3C(=O)N(C)C[C@@H](c3ccccc3)CC(=O)N(C)C[C@H]1O2	-0.64
CO[C@@H]1CN(C)C(=O)c2ccc(N)cc2OC[C@@H](C)NC[C@H]1C	-0.55
Cc1ccc(-c2ccc([C@@H]3[C@@H](CO)N4C(=O)CN(C(=O)c5ccccc5)C[C@H]34)cc2)cc1	0.83
O=C(Nc1ccccc1F)N1CC(=O)N2[C@H](C1)[C@@H](c1ccc(C#CC3CCCC3)cc1)[C@@H]2CO	1.8
Cc1ccc(-c2ccc([C@H]3[C@H](CO)N4C(=O)CN(C(=O)Nc5cccc(F)c5)C[C@@H]34)cc2)cc1	2.4
O=C(c1ccncc1)N1CC(=O)N2[C@H](C1)[C@H](c1ccc(-c3cccnc3)cc1)[C@@H]2CO	0.98
O=C(NC[C@@H]1[C@@H](c2ccccc2)[C@H](CO)N1Cc1cccnc1)c1ccccn1	0.75
CC(C)CC#Cc1ccc([C@@H]2[C@H](CO)N3C(=O)CN(C(=O)NC4CCCCC4)C[C@@H]23)cc1	1.4
O=C(c1ccncc1)N1CC(=O)N2[C@H](C1)[C@H](c1ccc(/C=C/c3ccccc3)cc1)[C@@H]2CO	-0.3
C[C@@H](NC(=O)[C@@H]1[C@@H](CO)[C@@H]2Cn3c(ccc(-c4ccccc4)c3=O)[C@@H]2N1C)c1ccccc1	1.2
